According to PubChem BioAssay AID624405 (Broad Institute, 2012):
Hit rate of the full screen: of about 1,900 compounds, about 250 (13%) were called active. Another 4% or so got no clear call; they are omitted. A selection follows. Potency and affinity values are given separately. A number with no mark means an inactive call.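 The calls were made as follows: active = fitted curve reaches 40% rescue activity at or below the top valid dose, in every test run; inconclusive = test runs disagree, some active and some inactive; inactive = every run misses the threshold or moves the wrong way.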

Assay: rescue of simvastatin-induced ATP loss – cell-based, C2C12 myotubes, ATP luminescence, cherry pick, dose response (AID 624405);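 also: myotubes are challenged with simvastatin at 10 µM to lower ATP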
Details: 48 h, scaled: DMSO wells 0, geranylgeraniol wells 100; series mostly up to 19.5 µM; rescue activity (ATP increase): at the top concentration
In the case of `O=C1c2ccccc2NC(c2cccc(F)c2)N1Cc1ccco1` (stereo not given), the “rescue activity (ATP increase)” value was 16.9%. In the case of `C[C@H](CO)N1C[C@H](C)[C@@H](CN(C)S(=O)(=O)c2cccs2)OCCCC[C@H](C)Oc2ccc(NC(=O)Nc3ccc(F)cc3)cc2C1=O`, the “rescue activity (ATP increase)” value was -8.95%. For `CCc1ccc(C(O)(CC(C)C)C(CN2CCOCC2)c2ccccc2)cc1` (stereo not given), the “rescue activity (ATP increase)” value was 30.6%. In the case of `N#CC(c1ccc(Cl)cc1)c1ccc(Cl)nn1` (stereo not given), the “rescue activity (ATP increase)” value was 23.7%. For `Cc1cc(C)n(CC(=O)N2c3ccccc3Sc3ccccc32)n1`, the “rescue activity (ATP increase)” value was -1.56%. With `O=C(COC(=O)Cc1ccccc1F)NCc1ccc(Cl)cc1` the “rescue activity (ATP increase)” value was -19.9%. For `CCOC(=O)C(C)C1(O)c2ccccc2-c2ncccc21` (stereo not given), the “rescue activity (ATP increase)” value was -4.05%. In the case of `CN1C[C@H]2[C@@H](c3ccccc31)[C@@H](CO)N2Cc1ccccc1`, the “rescue activity (ATP increase)” value was 5.51%. For `CC(=O)N1c2ccc(S(=O)(=O)NCCC(=O)NCCc3ccc(C)cc3)cc2CC1C` (stereo not given), the “rescue activity (ATP increase)” value was -9.48%. In the case of `CCOc1ccc(N(CC(=O)NCc2ccco2)S(=O)(=O)c2ccc(OC)c(OC)c2)cc1`, the “rescue activity (ATP increase)” value was 11.6%. In the case of `Nc1nnc(-c2ccccc2)c(-c2ccccc2)n1`, the “rescue activity (ATP increase)” value was 15.7%. For `O=S(=O)(NC1=NCCC1)c1ccc(F)cc1`, the “rescue activity (ATP increase)” value was 27.9%. With `C[C@@H]1CCCCO[C@@H](CN(C)S(=O)(=O)c2cccs2)[C@@H](C)CN([C@@H](C)CO)C(=O)c2cc(NC(=O)Nc3ccc(F)cc3)ccc2O1` the “rescue activity (ATP increase)” value was 2.39%. For `C[C@@H]1CCCCO[C@H](CN(C)C(=O)NC2CCCCC2)[C@H](C)CN([C@@H](C)CO)C(=O)c2cc(NS(=O)(=O)c3cccs3)ccc2O1`, the “rescue activity (ATP increase)” value was 21.2%. For `Cc1cc(S(=O)(=O)Nc2nc(CN3CCOCC3)nc3sc4c(c23)CCCC4)ccc1F`, the “rescue activity (ATP increase)” value was -8.27%. For `C[C@H]1CN([C@@H](C)CO)C(=O)Cc2cc(NC(=O)Cc3ccccc3)ccc2O[C@@H]1CN(C)Cc1ccc(Cl)c(Cl)c1`, the “rescue activity (ATP increase)” value was 22.2%. For `C[C@H]1CN([C@@H](C)CO)C(=O)Cc2cc(NC(=O)CCCCCC(=O)Nc3ccccc3N)ccc2O[C@@H]1CN(C)Cc1ccc(Cl)c(Cl)c1`, the “rescue activity (ATP increase)” value was 37.1% [at 18 µM]. In the case of `CC1CCCCN1S(=O)(=O)c1ccc(C(=O)Nc2sccc2C(N)=O)cc1` (stereo not given), the “rescue activity (ATP increase)” value was 39%. For `O=C(CNC(=O)c1ccc(Br)cc1)N/N=C/c1cccnc1`, the “rescue activity (ATP increase)” value was 11.2%. In the case of `C[C@@H]1CCCCO[C@@H](CN(C)CC2CCCCC2)[C@@H](C)CN([C@H](C)CO)C(=O)c2cc(NC(=O)Nc3ccc4c(c3)OCO4)ccc2O1`, the “rescue activity (ATP increase)” value was -13.1% [at 21 µM]. For `C[C@@H]1CN([C@H](C)CO)C(=O)c2cccc(NC(=O)c3nc4ccccc4s3)c2O[C@@H]1CN(C)C(=O)Nc1cccc2ccccc12`, the “rescue activity (ATP increase)” value was 24%. With `C[C@H](CO)N1C[C@H](C)[C@H](CN(C)Cc2ccc(C(=O)Nc3ccccc3N)cc2)Oc2ccc(NC(=O)Nc3ccc(C(F)(F)F)cc3)cc2C1=O` the “rescue activity (ATP increase)” value was 13.2% [at 16 µM]. In the case of `C[C@@H]1CN([C@@H](C)CO)C(=O)c2cc(NC(=O)Nc3ccc(C(F)(F)F)cc3)ccc2O[C@@H]1CN(C)Cc1ccc(C(=O)Nc2ccccc2N)cc1`, the “rescue activity (ATP increase)” value was 4.69%. In the case of `C[C@@H]1CN([C@@H](C)CO)C(=O)c2cccc(NC(=O)Nc3ccccc3)c2O[C@H]1CN(C)Cc1ccc(C(=O)Nc2ccccc2N)cc1`, the “rescue activity (ATP increase)” value was 25.3%. In the case of `C[C@@H]1CN([C@H](C)CO)C(=O)c2cccc(NC(=O)C3CCOCC3)c2O[C@@H]1CN(C)Cc1ccc(C(=O)Nc2ccccc2N)cc1`, the “rescue activity (ATP increase)” value was 39%. For `C[C@@H]1CN([C@H](C)CO)C(=O)c2cc(NC(=O)Nc3ccc(C(F)(F)F)cc3)ccc2O[C@H]1CN(C)Cc1ccc(C(=O)Nc2ccccc2N)cc1`, the “rescue activity (ATP increase)” value was 27.5% [at 16 µM]. In the case of `C[C@@H]1CN([C@@H](C)CO)C(=O)c2cccc(NC(=O)c3nc4ccccc4s3)c2O[C@H]1CN(C)Cc1ccc(C(=O)Nc2ccccc2N)cc1`, the “rescue activity (ATP increase)” value was 14.9%. For `C[C@H]1CN([C@@H](C)CO)C(=O)c2cc(NC(=O)Nc3ccc(C(F)(F)F)cc3)ccc2O[C@H]1CN(C)Cc1ccc(C(=O)Nc2ccccc2N)cc1`, the “rescue activity (ATP increase)” value was 44.6% [at 18 µM]. For `O=C(O)CCC(C(=O)O)n1c(O)c(C2=c3ccccc3=NC2=O)sc1=S` (stereo not given), the “rescue activity (ATP increase)” value was -21%. With `COc1ccc(C(=O)N2C[C@H]3[C@@H](c4ccccc42)[C@H](CO)N3Cc2ccccc2)cc1` the “rescue activity (ATP increase)” value was 16.5% [at 21 µM]. With `C[C@H]1CN([C@@H](C)CO)C(=O)c2cccc(NC(=O)Nc3ccc(C(F)(F)F)cc3)c2O[C@@H]1CN(C)S(=O)(=O)c1ccc(Cl)cc1` the “rescue activity (ATP increase)” value was -65.9%. For `C[C@H]1CCCCO[C@H](CN(C)C(=O)Nc2cccc3ccccc23)[C@@H](C)CN([C@@H](C)CO)C(=O)c2cc(NC(=O)Nc3ccc4c(c3)OCO4)ccc2O1`, the “rescue activity (ATP increase)” value was 11.2% [at 21 µM]. With `COc1ccc(S(=O)(=O)N2CCN(c3ccc4nnc(-c5ccccc5)n4n3)CC2)cc1` the “rescue activity (ATP increase)” value was 30.8%. In the case of `COc1ccc(-c2nc(CC(=O)O)cs2)cc1`, the “rescue activity (ATP increase)” value was 7.8%. In the case of `COc1ccc(-c2noc(CCCOc3ccc(Cl)cc3Cl)n2)cc1`, the “rescue activity (ATP increase)” value was 4.69%. With `COc1ccc2sc(-c3ccccc3OC)c(-c3ccc(O)cc3)c2c1` the “rescue activity (ATP increase)” value was -11.5%. With `C[C@@H]1CCCCO[C@@H](CN(C)S(=O)(=O)c2ccc(F)cc2)[C@@H](C)CN([C@H](C)CO)C(=O)c2cc(NC(=O)Nc3cccc4ccccc34)ccc2O1` the “rescue activity (ATP increase)” value was -3.78% [at 21 µM]. With `C[C@@H]1CCCCO[C@H](CN(C)S(=O)(=O)c2cccs2)[C@H](C)CN([C@H](C)CO)C(=O)c2cc(NC(=O)Nc3ccc(F)cc3)ccc2O1` the “rescue activity (ATP increase)” value was 19.6%. For `C[C@H]1CN([C@@H](C)CO)C(=O)c2cccc(NC(=O)Nc3ccc(F)cc3)c2O[C@@H]1CN(C)CC1CCCCC1`, the “rescue activity (ATP increase)” value was -6.58% [at 21 µM]. With `C[C@H]1CN([C@@H](C)CO)C(=O)c2cccc(NC(=O)Nc3ccc4c(c3)OCO4)c2O[C@@H]1CN(C)CC1CCCCC1` the “rescue activity (ATP increase)” value was 28.6%. With `CC(=O)c1cc(C#N)c(Oc2ccc(Cl)cc2Cl)nc1C` the “rescue activity (ATP increase)” value was 17.6%. With `CC(=O)C1=C(O)C(=O)N(c2ccc(S(N)(=O)=O)cc2)C1c1ccccc1F` (stereo not given) the “rescue activity (ATP increase)” value was 9.79%. With `C[C@@H]1CN([C@H](C)CO)C(=O)c2cc(C3=CCCCC3)cnc2O[C@@H]1CN(C)C(=O)Nc1ccc(F)cc1` the “rescue activity (ATP increase)” value was 14.7%. With `Cc1noc(C)c1NC(=O)Nc1ccc2c(c1)C(=O)N([C@@H](C)CO)C[C@@H](C)[C@@H](CN(C)C(=O)Nc1cccc3ccccc13)O2` the “rescue activity (ATP increase)” value was 0.347% [at 21 µM]. For `CC(O)CNc1nc2ccccc2n1-c1ncnc2sc3c(c12)CCC3` (stereo not given), the “rescue activity (ATP increase)” value was -34.9%. For `Oc1[nH]c2ccccc2c1C=NCC1CCCO1` (stereo not given), the “rescue activity (ATP increase)” value was -6.3%. For `CCOC(=O)C1=NN(C(=O)Cc2ccccc2)C(O)(c2ccc(Cl)cc2)C1` (stereo not given), the “rescue activity (ATP increase)” value was -31.4%. In the case of `C[C@H]1CN([C@@H](C)CO)C(=O)Cc2cc(NC(=O)Nc3cccc4ccccc34)ccc2O[C@@H]1CN(C)Cc1ccc(C(=O)Nc2ccccc2N)cc1`, the “rescue activity (ATP increase)” value was 13.8%. In the case of `C[C@@H]1CN([C@@H](C)CO)C(=O)Cc2cc(NC(=O)Nc3cccc4ccccc34)ccc2O[C@@H]1CN(C)Cc1ccc(C(=O)Nc2ccccc2N)cc1`, the “rescue activity (ATP increase)” value was 6.53%. With `C[C@@H]1CN([C@H](C)CO)C(=O)Cc2cc(NC(=O)Nc3cccc4ccccc34)ccc2O[C@@H]1CN(C)Cc1ccc(C(=O)Nc2ccccc2N)cc1` the “rescue activity (ATP increase)” value was -6.86% [at 21 µM]. With `C[C@@H]1CN([C@H](C)CO)C(=O)Cc2cc(NC(=O)Nc3cccc4ccccc34)ccc2O[C@H]1CN(C)Cc1ccc(C(=O)Nc2ccccc2N)cc1` the “rescue activity (ATP increase)” value was 27.3% [at 16 µM]. For `CCN(CC)C(=O)c1scc2c1OCCO2`, the “rescue activity (ATP increase)” value was -1.7%. In the case of `CC1CC(c2ccccc2)n2nc(N3C(=O)c4ccccc4C3=O)nc2N1` (stereo not given), the “rescue activity (ATP increase)” value was 0.638%. For `Cc1nnc(SCC(=O)NCc2ccccc2)n1-c1ccccc1`, the “rescue activity (ATP increase)” value was 43.2%. With `c1ccc(CSc2nnc(-c3ccccn3)n2-c2ccccc2)cc1` the “rescue activity (ATP increase)” value was 26.3%. With `COc1ccc(CN(C)C[C@@H]2Oc3ccc(NC(=O)Cc4ccccc4)cc3CC(=O)N([C@H](C)CO)C[C@H]2C)cc1` the “rescue activity (ATP increase)” value was 3.11%. For `CC(=O)Nc1cccc(Nc2nc(-c3ccccc3F)nc3ccccc23)c1`, the “rescue activity (ATP increase)” value was -35.7%. For `CCCC(=O)NC(=S)Nc1cccc(C(C)=O)c1`, the “rescue activity (ATP increase)” value was -8.31%. In the case of `CCN(C(=O)COC(=O)c1cnc(C)cn1)C1CCCCC1`, the “rescue activity (ATP increase)” value was -7.24%. With `Cc1cc(C)c2c(c1)/C(=N/NS(=O)(=O)c1ccccc1)CCC2` the “rescue activity (ATP increase)” value was -46.4%. With `Cc1ccccc1N(CC(=O)NC1CCCC1)C(=O)CS(=O)CC(=O)Nc1ccc2c(c1)OCO2` (stereo not given) the “rescue activity (ATP increase)” value was 15.3%. For `CC1CCN(S(=O)(=O)c2ccc3ccccc3c2)CC1`, the “rescue activity (ATP increase)” value was 60.1%. With `CC(C)C(=O)Nc1cc(S(=O)(=O)N2CCOCC2)ccc1N1CCCCC1` the “rescue activity (ATP increase)” value was -33.9%. For `OCCNCc1cccc(-c2ccccc2)c1O`, the “rescue activity (ATP increase)” value was 14.2%. With `CC(C)Oc1ccc(C(=O)NCc2ccco2)cc1` the “rescue activity (ATP increase)” value was -11.3%. With `O=C(c1ccco1)N1CCN(C(=O)c2cc3sccc3n2Cc2ccccc2)CC1` the “rescue activity (ATP increase)” value was 18%. In the case of `O=C(NCc1ccco1)C1CCN(C(=O)c2cc3sccc3n2Cc2ccc(F)cc2)CC1`, the “rescue activity (ATP increase)” value was 36.2%. In the case of `O=C(CN(c1ccc(F)cc1)S(=O)(=O)c1ccccc1)NCc1ccco1`, the “rescue activity (ATP increase)” value was 6.02%. With `CCN1CCN(c2ccc(NC(=O)Cc3ccccc3)cc2)CC1` the “rescue activity (ATP increase)” value was -4.12%. With `O=S(=O)(c1cccc2nsnc12)N1CCOCC1` the “rescue activity (ATP increase)” value was 28.7%. With `COc1ccc(NC(=O)Nc2ccc3c(c2)C(=O)N([C@H](C)CO)C[C@@H](C)[C@@H](CN(C)Cc2ccc(C(F)(F)F)cc2)OCCCC[C@@H](C)O3)cc1` the “rescue activity (ATP increase)” value was -2.15%. For `CCC(C)(NC(=O)CNC(C)=O)C(=O)NC1CCCCC1` (stereo not given), the “rescue activity (ATP increase)” value was 1.71%. In the case of `COc1ccc(C#Cc2cnc3c(c2)C(=O)N([C@@H](C)CO)C[C@@H](C)[C@H](CN(C)C(=O)Nc2cccc(OC)c2)O3)cc1`, the “rescue activity (ATP increase)” value was 17.4%. For `CCOCCn1c(COc2ccccc2)nc2ccccc21`, the “rescue activity (ATP increase)” value was 17.6%. In the case of `CCOC(=O)c1ccc2c(c1)nc(COc1ccc(OC)cc1)n2CC`, the “rescue activity (ATP increase)” value was -4.99%. In the case of `O=C(CCCCCn1c(=O)[nH]c2ccsc2c1=O)NCc1ccc(F)cc1`, the “rescue activity (ATP increase)” value was 1.05%. In the case of `CCc1ccc(NC(=O)c2cc(-c3cccs3)on2)cc1`, the “rescue activity (ATP increase)” value was -4.74%. For `CCOC(=O)/C=C(\C)Nc1cc(C)nn1-c1ccccc1`, the “rescue activity (ATP increase)” value was 10.6%. With `C[C@@H]1CN([C@H](C)CO)C(=O)c2cc(NC(=O)Cc3cn(C)c4ccccc34)ccc2O[C@H]1CN(C)S(=O)(=O)c1cccs1` the “rescue activity (ATP increase)” value was 14.4%. For `O=C(NCc1ccco1)C(c1ccc(F)cc1)N(Cc1cccnc1)C(=O)Cn1nnc2ccccc21` (stereo not given), the “rescue activity (ATP increase)” value was -5.93%.
